Assay results published in PubChem BioAssay AID2315 (National Center for Advancing Translational Sciences (NCATS), 2010).
Values joined by “and” are separate entries in the source; they are usually repeats but may differ in a detail not shown here. Equal values may be shown once. About 27,000 (9.3%) of roughly 290,000 compounds were called active. Cut-off read from the data, not from the text of the source: active = inhibition mostly above about 28% (no sharp cut-off); inactive = mostly below about 43%. For the sample, actives were picked, then their nearest neighbours and some compounds at random.

Test: A qHTS for Small Molecule Inhibitors of Shiga Toxin; note: 0% is about no effect
Details: Vero cells, Shiga toxin protein synthesis inhibition reporter; at 38.7 µM, active compounds read high

Compound | inhibition
NNC(=O)COc1ccc(C2SCCS2)cc1 | 20.4% (inactive)
Cc1csc(NC(=O)CSc2nc(=O)cc(N)n2-c2ccc(F)cc2)n1 | -2.89% (inactive)
COCCn1c(=NC(=O)c2ccccc2[N+](=O)[O-])sc2cc(S(C)(=O)=O)ccc21 | 21.4% (active)
CCOc1ccc(NC(=O)Nc2cc(C)ccc2OC)cc1 | 29.4% (active)
CC(=O)Oc1cc2c(C(=O)NCCN3CCOCC3)c(C)oc2c2ccccc12 | 44.7% (active)
O=C(O)c1ccc(N=NN2CCOCC2)cc1 | 38.4% (active)
COc1ccc(C2NC(=O)c3ccccc3N2)cc1 (stereo not drawn) | 62.6% (active)
Cc1cc(C)n(CCC(=O)N2CCN(S(=O)(=O)c3ccc(C)c(C)c3)CC2)n1 | -6.68% (inactive)
CCOC(=O)N1CCN(C(=O)C(C)NC(=O)c2ccco2)CC1 (stereo not drawn) | -4.62% (inactive)
O=C(Nc1ccc(NC(=O)c2ccccc2F)cc1)c1ccccc1F | -6.19% (inactive)
Cc1ccc(NC(=O)C(CC(=O)O)C2CCCO2)c(C)c1 (stereo not drawn) | -1.94% (inactive)
O=CN1CCN(C2CC(=O)N(c3ccc4c(c3)OCO4)C2=O)CC1 (stereo not drawn) | 19.5% (inactive)
O=C(Cn1c(=O)n(CC2CS2)c2ccccc21)N1CCCCC1 (stereo not drawn) | -7.24% (inactive)
COc1ccc(S(=O)(=O)N(CC(=O)NCc2ccco2)c2ccc(F)cc2)cc1 | 35.2% (inactive)
CCCn1c(C2CCCN2c2nc(-c3ccc(C)cc3)cs2)nc2cc(Cl)c(N3CCCCC3)cc21 (stereo not drawn) | 26.1% (inactive)
COc1ccc(/C=C/C(=O)c2ccc(OC)cc2O)cc1 | 42.2% (active)
Cc1ccc(SC(=O)COc2ccc(C)c(C)c2)cc1 | -26.3% (inactive)
COc1ccc(N2CCN(C(=O)c3ccccc3NC(=O)C3=C(C)OCCS3)CC2)cc1 | -21.3% (inactive)
Cc1ccc(C(=O)N/C(=C\c2cn(S(=O)(=O)N(C)C)c3ccccc23)C(=O)N2CCCC2)cc1 | -2.9% (inactive)
COC(=O)c1ccccc1NC(=O)C1(S(=O)(=O)c2ccc(Cl)cc2)CC1 | -19.5% (inactive)
Cn1c2ccccc2c(=O)c2c(=O)n(Cc3ccco3)c(COc3ccccc3)nc21 | 8.54% (inactive)
COc1ccc(OCc2ccc(-c3nc4ccccc4c(=O)n3N)o2)cc1 | 129% (active)

Compound | inhibition
COc1ccc(NC(=O)CC2C(=O)NC3CCCCC3N2C(=O)c2ccc(F)cc2)cc1 (stereo not drawn) | -4.42% (inactive)
S=C(NN=C1CCN(Cc2ccccc2)CC1)NC1CCCCC1 | 9.13% (inactive)
COc1ccccc1C(=O)NC(=S)Nc1ccccc1N1CCCCC1 | 39.8% (active)
COc1cccc(OC)c1C(=O)N1CCN(Cc2cccnc2)CC1 | 11.9% (inactive)
COc1cc(C(=O)NCC2(c3ccccc3)CCCC2)ccc1OC(C)C | 4.68% (inactive)
Cc1ccc(C2CC(c3cccc(NS(C)(=O)=O)c3)=NN2S(C)(=O)=O)cc1 (stereo not drawn) | 77.9% (active)
CCN(CC)c1ccc(C(=O)NNC(=O)CCc2nc3ccccc3c(=O)[nH]2)cc1 | 10.9% (inactive)
CCc1ccc(NC(=O)C(=O)NNC(=O)c2cccs2)cc1 | 39.1% (active)
C[n+]1cc(-c2ccccc2)oc1-c1ccccc1 | 88.6% (active)
Cn1c(=O)c2c(nc(Br)n2CCSc2nc3ccccc3o2)n(C)c1=O | -12.2% (inactive)
Cc1ccc(C)c(NS(=O)(=O)c2c(C)[nH]c(C)c2C(=O)N2CCCCC2)c1 | 2.83% (inactive)
CCOC(=O)C(C)n1cnc2c(nnn2-c2ccc(F)cc2)c1=O (stereo not drawn) | 18.3% (inactive)
Cn1cc([N+](=O)[O-])c(C(=O)Nc2ccc3c(c2)OCCO3)n1 | 53.6% (active)
Cc1ccc(OCc2n[nH]c(=S)n2-c2ccc(C)cc2)cc1 | -9.95% (inactive)
CCCCNC(=O)Nc1c(C)cc(SC#N)cc1C | 12.6% (inactive)
O=C(COc1ccc(S(=O)(=O)N2CCOCC2)cc1Cl)N1CCOCC1 | -5.97% (inactive)
CCCS(=O)(=O)N1CCN=C1SCc1cccc(F)c1 | -4.79% (inactive)
Cc1ccc(C(=O)NC(=S)Nc2ccc(N3CCOCC3)cc2)cc1 | 30% (inactive)
Cc1ccc2[nH]cc(CCCN3C(=O)c4ccccc4C3=O)c2c1 | 1.09% (inactive)
COc1cc(S(=O)(=O)N2CCN=C2c2ccccc2)ccc1Cl | -4.87% (inactive)
COC(=O)c1ccc(OC(=O)c2cnccn2)cc1 | -3.05% (inactive)
Nc1nc(SCC(=O)NCCN2CCOCC2)nc2sc3c(c12)CCC3 | 7.28% (inactive)

Compound | inhibition
Cc1ccc(C)c(NC(=O)c2ccc3nccnc3c2)c1 | 19.7% (inactive)
COc1ccc(OC)c(C(=O)c2ccc(C(=O)O)cc2)c1 | 29.1% (inactive)
COc1ccc(CCNc2nc(-c3cccc(NC(C)=O)c3)cs2)cc1OC | 0.41% (inactive)
Cc1ccnc2nc(C(=O)Nc3nnc(-c4ccccc4)o3)nn12 | 71.9% (active)
Clc1ccc(-c2nc3ccccn3c2CN2CCSCC2)cc1 | 20.5% (inactive)
COc1c(O)cc2oc(-c3ccc(O)c(O)c3)cc(=O)c2c1O | 69.1% (active) and 69% (active)
Cc1ccc(NS(=O)(=O)c2ccc(F)cc2)nc1 | -8.43% (inactive)
COc1ccc(C(=O)NC2=NCCS2)c(OC)c1 | 42% (active)
CC(=O)c1ccc(N2CCN(C(=O)c3ccc4nc[nH]c4c3)CC2)cc1 | 29.9% (active)
COc1c(C(C)C)oc2cc3oc(=O)ccc3cc12 | 34% (inactive)
O=C(c1ccccc1)N1CCN(C(=O)N2CCCCC2)CC1 | -25.1% (inactive)
Cc1c(CCC(=O)O)c(=O)oc2cc3occ(-c4ccccc4)c3cc12 | -11.6% (inactive)
NC(=O)COc1ccccc1C(=O)NC12CC3CC(CC(C3)C1)C2 | -4.22% (inactive)
NC(=O)C1CCN(CC(O)CSc2ccc(F)cc2)CC1 (stereo not drawn) | 2.41% (inactive)
CCCCOc1ccc(CSC(=N)N)cc1[N+](=O)[O-] | -5.85% (inactive)
COC(=O)Cc1cnc(NC(=O)CSc2nc(C(C)C)cc(=O)[nH]2)s1 | -7.11% (inactive)
CCCCn1c(N)c(N(CC)C(=O)c2ccccc2C(F)(F)F)c(=O)[nH]c1=O | 3.43% (inactive)
CCCCn1c(SCC(=O)N2CCOCC2)nc2c1c(=O)n(C)c(=O)n2C | -5.05% (inactive)
CCn1c(SCc2cccc(C(=O)O)c2)nnc1-c1ccc(Cl)cc1 | 7.08% (inactive)
Cc1oc2nc(SCC(=O)Nc3ccc(S(N)(=O)=O)cc3)nc(NC(=O)c3ccccc3)c2c1C | -13.4% (inactive)
CCN(CC(=O)Nc1ccc2c(c1)OCO2)S(=O)(=O)c1ccccc1 | 2.17% (inactive)
NC(=NC(=O)c1ccccc1)N1CCOCC1 | -9.05% (inactive)

Compound | inhibition
CCOc1ccccc1NC(=O)COc1ccc(S(=O)(=O)N2CCCC2)cc1 | 14.6% (inactive)
Nc1nc(SCC(=O)Nc2cc(C(F)(F)F)ccc2Cl)[nH]c(=O)c1NC(=O)c1ccco1 | -1.11% (inactive)
Cc1ccc(Nc2nc(C)cc(C)c2C(N)=O)cc1 | -8.95% (inactive)
O=S(=O)(/C=C/c1ccccc1)N1CCNCC1 | -7.81% (inactive)
COc1ccc(OCc2cc(C(=O)NCC3(C)COC3)no2)c(Cl)c1 | 75.4% (active)
CC(C)(C)OC(=O)N/N=C/c1cn(-c2ccccc2)nc1-c1cccnc1 | -2.23% (inactive)
CCCN1CCC(=O)N(C(CSc2ccc(C)cc2)Cc2ccccc2)CC1 (stereo not drawn) | -8.43% (inactive)
COc1ccc(NC(=O)N2CCC(Cc3ccccc3)CC2)cc1 | 35.2% (inactive)
Cc1cccc2c1N(CCOc1ccccc1)C(=O)C2=O | -13.4% (inactive)
Cc1ccc2nc(/C(C#N)=C\c3ccc(OC(=O)c4cccs4)cc3)[nH]c2c1 | 52.8% (active)
CC(C)[C@H](NC(=O)OCc1ccccc1)C(=O)OCc1ccccc1 | 25.1% (inactive)
CCn1nccc1C(=O)Nc1ccc(S(=O)(=O)NC23CC4CC(CC(C4)C2)C3)cc1 | -9.86% (inactive)
CC(C)(C)c1cc(C(=O)NCc2cccnc2)ccn1 | -3.32% (inactive)
COC(=O)C1[C@H]2SC(C)(C)C(C(=O)OC)N2C(=O)N1Cc1nc2ccccc2s1 (stereo partly drawn) | 5.52% (inactive)
CN(C)c1ccc(C(CC(=O)O)C(=O)O)cc1 (stereo not drawn) | 73.8% (active)
COc1ccc(C/C(C)=N/NC(=O)c2ccncc2)cc1 | 13.5% (inactive)
CC(C)(C)OC(=O)NC(Cc1ccccc1)C(=O)NC(CSC1CCCCO1)C(=O)NN (stereo not drawn) | -14.3% (inactive)
Cc1ccc(NC(=O)c2sc3nc(N)c(C#N)cc3c2N)cc1 | 63.4% (active)
Cc1ccc(NC(=O)c2cc(-c3ccc(C)o3)nc3ccccc23)nc1 | -4.51% (inactive)
COc1ccc(C(=O)NC(C)CCc2ccccc2)c(OC)c1 (stereo not drawn) | 22.2% (inactive)
COc1cc(/C=N\Nc2nc(-c3cccs3)c(NC(C)=O)s2)ccc1O | 34% (inactive)
CCOc1ccc(C(CC(=O)O)NC(=O)Cc2ccccc2)cc1OC (stereo not drawn) | -3.82% (inactive)

Compound | inhibition
COCCCN1C(=O)C(=O)/C(=C(/O)c2ccc(S(=O)(=O)N3CCOCC3)cc2)C1c1ccc(F)cc1 (stereo not drawn) | -3.02% (inactive)
O=C(COc1ccc(S(=O)(=O)Nc2cccc(C(F)(F)F)c2)cc1)N1CCOCC1 | -9.6% (inactive)
COc1ccc(OCc2cc(C(=O)N3CCCC3)no2)c2ccccc12 | 147% (active)
O=C(CSCc1cccs1)N1CCCC1 | 55.4% (active)
COc1ccc(Cl)cc1C(=O)Nc1ccc(N(C)C(C)=O)cc1 | 22.6% (inactive)
CCN1/C(=C/C(=S)Nc2ccccc2)Sc2ccccc21 | 62.5% (active)
CCOC(=O)CSc1nnc(-c2ccncc2)o1 | -2.72% (inactive)
COc1ccccc1C(=O)CSc1cccc[n+]1[O-] | -1.48% (inactive)
COc1cc(OC)c(OC)cc1CN1CCN(C(=O)c2cccc3ccccc23)CC1 | -8.18% (inactive)
CNc1[nH]ncc1[N+](=O)[O-] | 120% (active)
O=C(NCCN1CCN(C(=O)c2cccc([N+](=O)[O-])c2)CC1)C(=O)NCc1ccc(Cl)cc1 | -5.68% (inactive)
COc1ccc(C(=O)Nc2c(N)nc(SCC(=O)Nc3ccc(C(C)=O)cc3)[nH]c2=O)cc1 | -1.66% (inactive)
CC(C(=O)NCC1CCCCC1)N(C)Cc1cccc(Cl)c1 (stereo not drawn) | 25.2% (inactive)
O=C(CSC(=S)N1CCCCC1)c1c(F)cccc1F | 61.7% (active)
CC(C)(CNC(=O)Cc1ccc(Cl)cc1Cl)N1CCOCC1 | 2.65% (inactive)
COc1cc(OC)cc(-c2nnc(SCC(=O)Nc3ccc(C(=O)O)cc3)s2)c1 | -9.81% (inactive)
CCOC(=O)C1CCN(Cc2c(C(=O)N3CCOCC3)nc3c(C)cccn23)CC1 | -32.7% (inactive)
CCOc1cc(C)ccc1OCc1nnc(SCC(=O)Nc2cccc(C(=O)O)c2)n1-c1ccccc1 | 9.89% (inactive)
O=C(Nc1ccccc1-c1ccccc1)c1ccccc1[N+](=O)[O-] | 2.33% (inactive)
COc1cccc(CCNC(=O)c2cccc(NC(=O)C3=C(C)OCCS3)c2)c1 | -2.41% (inactive)
